Drawing on the supplement of paper PMC7726561, this text covers thermal melting temperature for 36 sequences.

Over roughly 1,100 sequences, “thermal melting temperature (Tm) of peptide-HLA complex” has its median near 58; the lowest 2% begin near 42. Shown is part of a subset that was picked to be rich in the lowest values.

B1: unnamed (peptide)
chain: RLMNDMTAV
B2: unnamed (peptide)
chain: RLLDGAFKL
B3: unnamed (peptide)
chain: SLLDGHFVL
B4: unnamed (peptide)
chain: VLIDYQRNV
B5: unnamed (peptide)
chain: FLSSVIQNL
B6: unnamed (peptide)
chain: QLYNQIIKL
B7: unnamed (peptide)
chain: IQDFEMPTV
B8: unnamed (peptide)
chain: VMLDVPIRL
B9: unnamed (peptide)
chain: HLIDDLLAA
B10: unnamed (peptide)
chain: ALFPAPLAQI
B11: unnamed (peptide)
chain: NIIELVHQV
B12: unnamed (peptide)
chain: KLGDFGLLV
B13: unnamed (peptide)
chain: FLNPDEVHAI
B14: unnamed (peptide)
chain: FLMENGSITSI
B15: unnamed (peptide)
chain: YLSGIAHFL
B16: unnamed (peptide)
chain: SLAQYLINA
B17: unnamed (peptide)
chain: TIPEAFRGV
B18: unnamed (peptide)
chain: KLLWTTSRV
B19: unnamed (peptide)
chain: RVIGTLEEV
B20: unnamed (peptide)
chain: YLDEDTIYHL
B21: unnamed (peptide)
chain: AALEEADKMFL
B22: unnamed (peptide)
chain: SVTSEGIKAV
B23: unnamed (peptide)
chain: TVADKIHSV
B24: unnamed (peptide)
chain: KMDEVLYSI
B25: unnamed (peptide)
chain: RLAEVGQYEQV
B26: unnamed (peptide)
chain: TLIGLSIKV
B27: unnamed (peptide)
chain: SVAEGRALMSV
B28: unnamed (peptide)
chain: FQVDEIYTV
B29: unnamed (peptide)
chain: ILDQKVALL
B30: unnamed (peptide)
chain: ILDQKINEV
B31: unnamed (peptide)
chain: VILESDPQQVV
B32: unnamed (peptide)
chain: IIADMDKWTV
B33: unnamed (peptide)
chain: SMGQLPHTV
B34: unnamed (peptide)
chain: ALERLLPQV
B35: unnamed (peptide)
chain: KLYQEVEIASV
B36: unnamed (peptide)
chain: SLLPFLKAV
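Note: lysates heated 10 min at 37–73 °C, complexes pulled down with pan-HLA I antibody, peptide signal by DIA-MS relative to 37 °C, Tm where half the complex is unfolded.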

This test addresses HLA-A*02:01. In words: thermal melting temperature (Tm) of peptide-HLA complex; higher = more thermostable pHLA complex. Particulars: C1R-A*02:01.
The sequence B1 registered a thermal melting temperature of 58.9 °C.
The sequence B2 yielded a thermal melting temperature of 49.9 °C.
B3 came in with a thermal melting temperature of 40.1 °C.
B4: the thermal melting temperature came out at 60.1 °C.
Regarding B5, the thermal melting temperature stood at 58.3 °C.
Sequence B6 yielded a thermal melting temperature of 56.1 °C.
Regarding B7, the thermal melting temperature is 50.9 °C.
With B8, the thermal melting temperature worked out at 55.9 °C.
The sequence B9 displayed a thermal melting temperature of 41.1 °C.
B10 yielded a thermal melting temperature of 62.7 °C.
As to B11, the thermal melting temperature worked out at 57.1 °C.
To B12 belongs 60.4 °C; to B13, 59.9 °C.
As for B14, the thermal melting temperature came to 58.2 °C.
B15: the thermal melting temperature came out at 62 °C.
In the case of B16, the thermal melting temperature amounted to 56.7 °C.
As for B17, the thermal melting temperature turned out to be 46.3 °C.
Next, B18: 60.1 °C.
Sequence B19 gave a thermal melting temperature of 57.6 °C.
Next, B20: 45.2 °C; B21: 53.3 °C.
B22 came in with a thermal melting temperature of 46 °C.
The sequence B23 registered a thermal melting temperature of 55.7 °C.
With B24, the thermal melting temperature turned out to be 59 °C.
In turn, B25 yielded a thermal melting temperature of 56.3 °C.
With B26, the thermal melting temperature was found to be 56.7 °C.
Regarding B27, the thermal melting temperature amounted to 56.8 °C.
On to B28, for which the thermal melting temperature stood at 56 °C.
The sequence B29 yielded a thermal melting temperature of 41.7 °C.
In turn, B30 showed a thermal melting temperature of 60 °C.
On to B31, for which the thermal melting temperature came to 40.1 °C.
In the case of B32, the thermal melting temperature worked out at 54.6 °C.
In turn, B33 gave a thermal melting temperature of 41.4 °C.
In the case of B34, the thermal melting temperature came to 59.2 °C.
B35 gave a thermal melting temperature of 61 °C.
Consider B36, for which the thermal melting temperature was 61.9 °C.
